Laboratory results from article PMC4552634, “A New Set of Chemical Starting Points with Plasmodium falciparum Transmission-Blocking Potential for Antimalarial Drug Discovery” (PLoS ONE, 2015).
Hit rate of the full screen: of about 13,000 compounds, about 3,200 (25%) showed an effect of 50% or more. Some of the results follow.

tested on: P. falciparum stage V gametocytes; set-up: BacTiter-Glo ATP luminescence viability of purified stage V gametocytes in 384-well plates, per cent inhibition versus DMSO; conditions: 48 h, 5 µM; inhibitor

| SMILES | % Inhibition |
| --- | --- |
| O=C(/C=C/c1ccc(Cl)c(Cl)c1)N1CCC(CCN2CCC(c3nc4ccc(O)cc4[nH]3)CC2)CC1 [TCMDC-140127] | -21.57% |
| CCn1c(-c2nonc2N)nc2cnc(Oc3cccc(NC(=O)c4ccc(OCCN(C(C)C)C(C)C)cc4)c3)cc21 [TCMDC-135777] | -15.21% |
| COc1ccc2[nH]cc(C3CCN(CCC4CCN(C(=O)/C=C/c5ccc(Cl)c(Cl)c5)CC4)CC3)c2c1 [TCMDC-139658] | -35.62% |
| C=C[C@H]1CN2CC[C@H]1C[C@H]2[C@H](OS(=O)(=O)O)c1ccnc2ccccc12 [TCMDC-138341] | 14.93% |
| OC(CN1c2ccccc2Sc2ccccc21)CN(C1CCCCC1)C1CCCCC1 (stereo not shown) [TCMDC-125553] | 51.78% |
| COc1ccc(Nc2nccc(-c3ccc(NC(=O)c4cc5cc(F)ccc5[nH]4)cc3)n2)cc1 [TCMDC-133306] | 23.43% |
| O=C(Nc1ccc(OC2CCN(Cc3ccco3)C2)c(Cl)c1)c1ccc2ncccc2c1 (stereo not shown) [TCMDC-133987] | 24.52% |
| CC(C)OC(=O)c1ccc(NC(=O)N[C@@H](Cc2ccc(O)cc2)C(=O)NC2CC3CCC(C2)N3Cc2ccccc2)cc1 (stereo partly shown) [TCMDC-136164] | 71.31% |
| Cc1ccc(C(C)C)c(Oc2cnc(NC(CO)c3ccccc3)nc2N)c1 (stereo not shown) [TCMDC-135558] | 13.9% |
| O=C(Nc1ccc(-c2nc3ccccc3[nH]2)cc1)c1cnc(Cl)c(Cl)c1 [TCMDC-125109] | -47.86% |
| CCOc1ccc(N2C(N)=NC(N)=NC2(C)C)cc1 [TCMDC-124280] | 3.734% |
| CC(Cc1ccc(CN(CC(N)=O)Cc2ccc(CC(C)NCCc3cccc(Cl)c3)cc2)cc1)NCCc1cccc(Cl)c1 (stereo not shown) [TCMDC-139804] | 113.4% |
| COc1ccc2sc(CNCCCNc3cc(=O)c4ccccc4[nH]3)c(Cl)c2c1 [TCMDC-140334] | -8.727% |
| O=C(c1cc2c(s1)-c1cccc(Cl)c1SC2)N1CCN(c2ccncc2)CC1 [TCMDC-133145] | 30.1% |
| COc1ccc(-c2cccc(NC(=O)c3cccc(C#N)c3)c2)cc1CNC(C)C [TCMDC-132622] | 84.95% |
| Cc1nnc(-c2ccc3ccccc3c2)c2cn(-c3cccc([N+](=O)[O-])c3)nc12 [TCMDC-138592] | 4.043% |
| O=C(Nc1ccc(Cl)c(Cl)c1)Nc1ccc2nccc(N3CCN(Cc4ccccc4)CC3)c2c1 [TCMDC-139649] | 65.98% |
| CC(C)(C)NC(=O)C(c1ccc(F)cc1)N(C(=O)c1ccc(CN2CCOCC2)o1)c1ccc(C2CCCCC2)cc1 (stereo not drawn) [TCMDC-125562] | -47.12% |
| CC(C)CSc1cc(C(=O)Nc2cc(Cl)ccc2O)ccn1 [TCMDC-138874] | -25.81% |
| COc1ccc(-c2cccc(NC(=O)c3ccc(F)cc3)c2)cc1CNC(C)C [TCMDC-132608] | 77.83% |
| N#Cc1nc2ccc(OCCN(Cc3ccccc3C(F)(F)F)c3ccc(C#N)c(C(F)(F)F)c3)cc2s1 [TCMDC-132798] | 33.49% |
| Cc1cccc2[nH]c(-c3cccc(-c4cccc(NC(=O)c5cnccc5C(F)(F)F)c4)c3)nc12 [TCMDC-137118] | 53.02% |
